Experiments:
[1] = molecular target: T1, Muscle, skeletal receptor tyrosine-protein kinase (Homo sapiens) (UniProt O15146); conditions: at 1 µM;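 also: reported value is the mean percent inhibition of MuSK kinase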
T1 sequence (whole entry): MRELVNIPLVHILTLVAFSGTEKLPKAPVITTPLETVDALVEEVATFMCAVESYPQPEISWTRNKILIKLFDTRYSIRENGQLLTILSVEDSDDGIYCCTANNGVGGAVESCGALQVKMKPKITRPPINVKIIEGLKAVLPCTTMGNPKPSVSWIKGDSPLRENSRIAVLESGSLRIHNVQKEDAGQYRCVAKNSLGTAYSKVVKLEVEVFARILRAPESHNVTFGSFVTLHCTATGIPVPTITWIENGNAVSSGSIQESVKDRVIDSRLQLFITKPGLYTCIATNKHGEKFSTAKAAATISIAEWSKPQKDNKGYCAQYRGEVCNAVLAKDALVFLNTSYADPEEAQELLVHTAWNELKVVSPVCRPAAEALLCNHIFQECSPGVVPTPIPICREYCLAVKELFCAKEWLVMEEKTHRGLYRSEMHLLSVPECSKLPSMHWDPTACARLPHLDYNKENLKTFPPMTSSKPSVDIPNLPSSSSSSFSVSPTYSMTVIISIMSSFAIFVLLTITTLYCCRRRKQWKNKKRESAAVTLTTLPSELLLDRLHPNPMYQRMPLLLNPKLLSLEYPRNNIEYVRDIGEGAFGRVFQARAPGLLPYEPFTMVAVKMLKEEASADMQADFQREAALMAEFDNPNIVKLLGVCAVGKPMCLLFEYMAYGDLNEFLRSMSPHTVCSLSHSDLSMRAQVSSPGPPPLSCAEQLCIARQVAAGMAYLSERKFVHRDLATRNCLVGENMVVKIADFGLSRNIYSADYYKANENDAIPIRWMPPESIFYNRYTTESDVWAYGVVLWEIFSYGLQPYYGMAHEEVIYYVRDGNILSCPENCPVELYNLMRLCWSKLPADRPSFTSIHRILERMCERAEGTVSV

[2] = molecular target: Platelet-derived growth factor receptor alpha (Homo sapiens) (UniProt P16234); conditions: at 0.1 µM
[3] = molecular target: Platelet-derived growth factor receptor alpha (Homo sapiens) (UniProt P16234); conditions: at 1 µM
[4] = system: Platelet-derived growth factor receptor alpha (Homo sapiens), P16234 [D842V]; conditions: at 0.1 µM
[5] = system: Platelet-derived growth factor receptor alpha (Homo sapiens), P16234 [D842V]; conditions: at 1 µM
[6] = system: Platelet-derived growth factor receptor alpha (Homo sapiens), P16234 [T674I]; conditions: at 0.1 µM
[7] = system: Platelet-derived growth factor receptor alpha (Homo sapiens), P16234 [T674I]; conditions: at 1 µM
[8] = system: Platelet-derived growth factor receptor alpha (Homo sapiens), P16234 [V561D]; conditions: at 0.1 µM
[9] = system: Platelet-derived growth factor receptor alpha (Homo sapiens), P16234 [V561D]; conditions: at 1 µM
[10] = molecular target: Platelet-derived growth factor receptor beta (Homo sapiens) (UniProt P09619); conditions: at 0.1 µM
[11] = molecular target: Platelet-derived growth factor receptor beta (Homo sapiens) (UniProt P09619); conditions: at 1 µM
[12] = molecular target: Tyrosine-protein kinase FRK (Homo sapiens) (UniProt P42685); conditions: at 0.1 µM
[13] = molecular target: Tyrosine-protein kinase FRK (Homo sapiens) (UniProt P42685); conditions: at 1 µM
[14] = molecular target: Protein-tyrosine kinase 2-beta (Homo sapiens) (UniProt Q14289); conditions: at 0.1 µM
[15] = molecular target: Protein-tyrosine kinase 2-beta (Homo sapiens) (UniProt Q14289); conditions: at 1 µM
[16] = molecular target: Proto-oncogene tyrosine-protein kinase receptor Ret (Homo sapiens) (UniProt P07949); conditions: at 0.1 µM
[17] = molecular target: Proto-oncogene tyrosine-protein kinase receptor Ret (Homo sapiens) (UniProt P07949); conditions: at 1 µM
[18] = system: Proto-oncogene tyrosine-protein kinase receptor Ret (Homo sapiens), P07949 [V804L]; conditions: at 0.1 µM
[19] = system: Proto-oncogene tyrosine-protein kinase receptor Ret (Homo sapiens), P07949 [V804L]; conditions: at 1 µM
[20] = system: Proto-oncogene tyrosine-protein kinase receptor Ret (Homo sapiens), P07949 [Y791F]; conditions: at 0.1 µM

Sequence of Platelet-derived growth factor receptor alpha (Homo sapiens), P16234 [T674I] (P16234 whole entry T674I): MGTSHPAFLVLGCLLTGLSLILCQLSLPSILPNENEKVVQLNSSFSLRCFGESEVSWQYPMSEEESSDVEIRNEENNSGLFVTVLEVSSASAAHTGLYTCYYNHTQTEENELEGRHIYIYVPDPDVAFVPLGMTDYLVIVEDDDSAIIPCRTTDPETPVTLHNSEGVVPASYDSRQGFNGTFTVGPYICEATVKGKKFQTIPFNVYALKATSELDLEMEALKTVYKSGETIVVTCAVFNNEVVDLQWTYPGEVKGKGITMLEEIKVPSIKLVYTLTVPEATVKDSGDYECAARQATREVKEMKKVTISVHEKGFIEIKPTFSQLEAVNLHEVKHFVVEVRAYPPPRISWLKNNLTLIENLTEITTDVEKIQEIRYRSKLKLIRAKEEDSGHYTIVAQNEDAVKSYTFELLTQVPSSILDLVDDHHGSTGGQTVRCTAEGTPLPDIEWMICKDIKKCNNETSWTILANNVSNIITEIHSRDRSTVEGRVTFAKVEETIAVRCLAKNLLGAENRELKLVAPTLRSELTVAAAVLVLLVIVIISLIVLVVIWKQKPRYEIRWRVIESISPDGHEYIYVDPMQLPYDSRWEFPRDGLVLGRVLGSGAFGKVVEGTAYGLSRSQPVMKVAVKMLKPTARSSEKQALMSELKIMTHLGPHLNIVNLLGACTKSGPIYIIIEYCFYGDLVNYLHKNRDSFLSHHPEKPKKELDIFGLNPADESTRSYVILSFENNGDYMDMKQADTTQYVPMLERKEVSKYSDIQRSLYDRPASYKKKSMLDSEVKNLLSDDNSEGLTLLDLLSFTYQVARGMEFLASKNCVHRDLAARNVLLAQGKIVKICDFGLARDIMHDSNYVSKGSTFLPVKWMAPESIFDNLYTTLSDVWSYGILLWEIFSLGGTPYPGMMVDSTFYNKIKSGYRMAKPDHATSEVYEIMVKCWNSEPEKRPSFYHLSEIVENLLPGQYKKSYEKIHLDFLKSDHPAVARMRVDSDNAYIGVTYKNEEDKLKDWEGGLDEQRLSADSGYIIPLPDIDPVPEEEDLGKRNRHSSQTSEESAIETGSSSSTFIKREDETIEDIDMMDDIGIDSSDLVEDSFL
Sequence of Protein-tyrosine kinase 2-beta (Homo sapiens) (Q14289 whole entry, looked up): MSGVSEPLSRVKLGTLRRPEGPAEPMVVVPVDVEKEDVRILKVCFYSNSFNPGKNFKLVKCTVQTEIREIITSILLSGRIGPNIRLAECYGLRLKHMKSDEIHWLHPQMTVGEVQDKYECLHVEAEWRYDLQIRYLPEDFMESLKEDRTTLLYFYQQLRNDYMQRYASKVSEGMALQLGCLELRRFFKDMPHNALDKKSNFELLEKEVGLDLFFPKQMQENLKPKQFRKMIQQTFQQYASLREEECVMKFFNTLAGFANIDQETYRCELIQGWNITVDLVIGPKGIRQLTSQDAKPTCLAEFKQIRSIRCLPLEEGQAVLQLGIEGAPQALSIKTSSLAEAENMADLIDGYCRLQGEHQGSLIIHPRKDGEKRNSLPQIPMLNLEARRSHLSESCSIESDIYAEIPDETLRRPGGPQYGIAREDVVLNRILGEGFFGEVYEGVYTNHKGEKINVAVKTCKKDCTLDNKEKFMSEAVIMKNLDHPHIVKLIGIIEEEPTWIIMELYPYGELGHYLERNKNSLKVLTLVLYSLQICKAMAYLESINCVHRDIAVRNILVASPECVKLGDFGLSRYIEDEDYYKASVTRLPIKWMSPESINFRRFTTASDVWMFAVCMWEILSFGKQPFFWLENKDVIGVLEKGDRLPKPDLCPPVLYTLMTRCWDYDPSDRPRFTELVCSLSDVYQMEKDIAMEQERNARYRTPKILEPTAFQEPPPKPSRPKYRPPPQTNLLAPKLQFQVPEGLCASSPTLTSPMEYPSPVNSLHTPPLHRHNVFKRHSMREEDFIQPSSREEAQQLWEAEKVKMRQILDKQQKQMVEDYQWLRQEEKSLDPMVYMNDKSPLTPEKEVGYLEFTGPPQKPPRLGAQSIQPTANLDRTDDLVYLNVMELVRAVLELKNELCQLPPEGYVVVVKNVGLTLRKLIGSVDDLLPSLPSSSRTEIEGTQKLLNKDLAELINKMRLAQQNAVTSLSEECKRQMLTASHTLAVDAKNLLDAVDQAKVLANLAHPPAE
Sequence of Proto-oncogene tyrosine-protein kinase receptor Ret (Homo sapiens), P07949 [V804L] (P07949 whole entry V804L): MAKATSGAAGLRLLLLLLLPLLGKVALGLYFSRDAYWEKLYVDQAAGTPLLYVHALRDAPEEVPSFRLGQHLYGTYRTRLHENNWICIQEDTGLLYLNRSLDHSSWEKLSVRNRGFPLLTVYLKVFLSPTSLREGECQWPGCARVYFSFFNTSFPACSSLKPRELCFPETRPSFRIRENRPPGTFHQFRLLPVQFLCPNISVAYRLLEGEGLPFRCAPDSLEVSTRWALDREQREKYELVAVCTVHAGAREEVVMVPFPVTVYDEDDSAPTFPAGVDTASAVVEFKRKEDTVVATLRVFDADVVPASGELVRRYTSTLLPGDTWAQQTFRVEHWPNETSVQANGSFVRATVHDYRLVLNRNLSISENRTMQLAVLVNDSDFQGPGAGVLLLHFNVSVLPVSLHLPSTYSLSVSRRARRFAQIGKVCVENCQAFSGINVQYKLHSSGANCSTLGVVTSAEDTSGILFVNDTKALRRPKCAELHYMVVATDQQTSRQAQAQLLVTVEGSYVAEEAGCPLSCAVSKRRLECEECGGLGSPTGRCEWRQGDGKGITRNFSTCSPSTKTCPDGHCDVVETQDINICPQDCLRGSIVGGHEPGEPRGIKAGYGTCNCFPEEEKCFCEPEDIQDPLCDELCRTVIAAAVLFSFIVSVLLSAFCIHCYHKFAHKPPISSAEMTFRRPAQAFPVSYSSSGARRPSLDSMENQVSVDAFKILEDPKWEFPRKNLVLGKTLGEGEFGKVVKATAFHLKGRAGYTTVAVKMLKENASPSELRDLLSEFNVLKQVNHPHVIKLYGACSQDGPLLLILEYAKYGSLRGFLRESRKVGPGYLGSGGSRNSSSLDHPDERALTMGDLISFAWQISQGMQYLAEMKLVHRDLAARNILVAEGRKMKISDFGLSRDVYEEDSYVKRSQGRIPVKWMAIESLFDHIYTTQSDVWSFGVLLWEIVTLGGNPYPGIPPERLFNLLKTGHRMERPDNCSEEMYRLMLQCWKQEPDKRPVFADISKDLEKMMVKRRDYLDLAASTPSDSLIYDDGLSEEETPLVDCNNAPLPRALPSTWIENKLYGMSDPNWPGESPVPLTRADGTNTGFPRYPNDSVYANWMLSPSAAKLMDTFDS
Sequence of Platelet-derived growth factor receptor alpha (Homo sapiens), P16234 [D842V] (P16234 whole entry D842V): as the sequence (P16234 whole entry T674I) above, with I674T, D842V counted along it
Sequence of Tyrosine-protein kinase FRK (Homo sapiens) (P42685 whole entry): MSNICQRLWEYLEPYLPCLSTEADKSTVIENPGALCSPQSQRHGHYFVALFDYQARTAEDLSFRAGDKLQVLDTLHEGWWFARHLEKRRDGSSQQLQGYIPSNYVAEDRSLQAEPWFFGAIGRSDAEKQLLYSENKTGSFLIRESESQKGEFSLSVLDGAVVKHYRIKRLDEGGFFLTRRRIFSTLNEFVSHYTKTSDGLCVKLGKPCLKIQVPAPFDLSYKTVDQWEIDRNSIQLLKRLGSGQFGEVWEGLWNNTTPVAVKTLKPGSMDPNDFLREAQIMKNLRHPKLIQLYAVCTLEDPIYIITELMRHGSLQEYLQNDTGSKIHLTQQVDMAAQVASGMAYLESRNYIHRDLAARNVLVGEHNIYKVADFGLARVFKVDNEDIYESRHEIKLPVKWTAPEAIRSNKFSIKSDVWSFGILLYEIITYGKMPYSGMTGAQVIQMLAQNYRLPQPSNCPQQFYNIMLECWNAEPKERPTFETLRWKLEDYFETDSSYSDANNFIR

SMILES | inhibition [1] | inhibition [2] | inhibition [3] | inhibition [4] | inhibition [5] | inhibition [6] | inhibition [7] | inhibition [8] | inhibition [9] | inhibition [10] | inhibition [11] | inhibition [12] | inhibition [13] | inhibition [14] | inhibition [15] | inhibition [16] | inhibition [17] | inhibition [18] | inhibition [19] | inhibition [20]
CCCN1CCC(Oc2cc(Nc3nc(Nc4cccc(F)c4C(N)=O)c4cc[nH]c4n3)c(OC)cc2Cl)CC1 | 8.65% | 3.93% | 11.6% | 0.78% | -0.29% | 2.51% | 1.04% | 1.89% | 4.25% | 4.35% | 8.63% | -0.17% | 0.23% | 38.2% | 92.4% | 7.67% | 12.8% | 3.55% | 15.5% | 4.36%
O=C1NC(=O)C(c2ccccc2Cl)=C1Nc1cccc(O)c1 | 6.51% | 5.26% | 9.63% | 0.89% | -0.58% | 1.6% | 2.66% | 1.34% | 2.14% | 4.9% | 3.43% | 0.88% | 0.39% | 5.7% | 8.51% | 1.55% | 7.91% | 3.61% | 2.98% | 2.99%
O=C(Nc1n[nH]c2nc(-c3ccco3)c(Br)cc12)C1CC1 | 6.32% | 4.56% | 12.9% | 0.77% | 4.15% | 5.19% | 6.07% | 0.75% | 4.4% | 3.97% | 6.81% | 1.22% | 4.35% | -1.24% | 3.71% | 6.36% | 4.7% | 4.14% | 0.95% | 4.67%
[O-][S+]1CCN(Cc2ccc(-c3ccc4ncnc(Nc5ccc(OCc6ccccc6)c(F)c5)c4c3)o2)CC1 | 3.05% | 3.33% | 4.2% | 2.67% | 1.42% | 2.19% | 3.59% | 0.45% | 3.92% | 1.19% | 3.24% | 0.91% | 1.11% | 2.85% | -2.53% | 6.29% | 9.08% | 8.58% | 5.31% | 1.94%
NC(=O)c1ccc(-c2nc(-c3ccccn3)c(-c3ccc4c(c3)OCO4)[nH]2)cc1 | 3.59% | 6.2% | 9.06% | 1.44% | 2.57% | 8.08% | 5.68% | 2.28% | 4.53% | 2.41% | 7.47% | 0.98% | -0.16% | 1.97% | 6.61% | 6.29% | 8.97% | 4.67% | 5.88% | 6.95%
COc1ccccc1Nc1ncc(-c2ccccc2)o1 | 2.74% | 14.1% | 47.5% | 4.24% | 6.87% | 16.9% | 69.4% | 35.6% | 53.5% | 11.1% | 47.7% | 3.68% | 5.01% | 0.49% | 11.1% | 5.4% | 6.88% | 3.68% | 5.75% | 9.37%
